# A number with no mark means an inactive call. Results filed as inconclusive are left out. A call without a number means that no potency is given here. The source made the active and inactive calls. Calls come from the whole dose curve; as a rule, active = well fitted curve in the direction sought with a large enough effect in the repeat runs; inconclusive = weak or mixed curves; inactive = no such curve, though single readings can be large; an effect the other way counts as inactive or inconclusive.
# Key:
# [1] = A CellTox Green Cytotoxicity Assay to monitor cytotoxicity in HEK293 cells - 40 hour (AID 1224871); note: nearly all actives have a fitted effect of over 45% in size; note: potency is the fitted concentration of half-maximal effect
# Summary of the method: (§1)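 Cells (HEK293, 600/well) and dye reagent are dispensed together. After 5 h at 37 C, 23 nL compound is pinned in. Plates stay at 37 C for 40 h with fluorescence read at 0h, 8h, 16h, 24h, 32h and 40h.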
# [2] = qHTS RealTime-Glo MT Cell Viability Assay in HepG2 cells - 8 hour (AID 1224873); note: nearly all actives have a fitted effect of over 55% in size
# Summary of the method: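 HepG2 cells mixed with RealTime-Glo MT reagents (NanoLuc plus cell-permeant prosubstrate) were seeded at 600 cells/well, incubated 5 h at 37 C/5% CO2, then pinned with compounds in DMSO; nonlytic luminescence tracked viability during 40 h treatment.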
# [3] = A CellTox Green Cytotoxicity Assay to monitor cytotoxicity in HEK293 cells - 24 hour (AID 1224875); note: series mostly up to about 77 µM; nearly all actives have a fitted effect of over 45% in size
# Summary of the method: as §1
# [4] = A CellTox Green Cytotoxicity Assay to monitor cytotoxicity in HepG2 cells - 16 hour (AID 1224876); note: nearly all actives have a fitted effect of over 45% in size
# Summary of the method: (§2)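 Cells and non-lytic dye reagent are dispensed together (600 HepG2 cells/well) and incubated 5 h before DMSO compound transfer. Kinetic fluorescence is then recorded in the same wells during 40 h at 37 C.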
# [5] = qHTS RealTime-Glo MT Cell Viability Assay in HepG2 cells - 32 hour (AID 1224877); note: nearly all actives have a fitted effect of over 55% in size
# Summary of the method: (§3)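 Compound treatment began 5 h after plating HepG2 cells (600/well) with NanoLuc luciferase and prosubstrate. Plates stayed at 37 C for 40 h; luminescence was captured at six time points, 0 h through 40 h.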
# [6] = A CellTox Green Cytotoxicity Assay to monitor cytotoxicity in HepG2 cells - 24 hour (AID 1224878); note: nearly all actives have a fitted effect of over 45% in size; note: potency is the fitted concentration of half-maximal effect
# Summary of the method: as §2
# [7] = A CellTox Green Cytotoxicity Assay to monitor cytotoxicity in HepG2 cells - 40 hour (AID 1224879); note: nearly all actives have a fitted effect of over 40% in size; note: potency is the fitted concentration of half-maximal effect
# Summary of the method: as §2
# [8] = A CellTox Green Cytotoxicity Assay to monitor cytotoxicity in HEK293 cells - 32 hour (AID 1224881); note: nearly all actives have a fitted effect of over 40% in size; note: potency is the fitted concentration of half-maximal effect
# Summary of the method: as §1
# [9] = A CellTox Green Cytotoxicity Assay to monitor cytotoxicity in HepG2 cells - 0 hour (AID 1224882); note: nearly all actives have a fitted effect of over 35% in size
# Summary of the method: as §2
# [10] = A CellTox Green Cytotoxicity Assay to monitor cytotoxicity in HepG2 cells - 32 hour (AID 1224883); note: nearly all actives have a fitted effect of over 50% in size; note: potency is the fitted concentration of half-maximal effect
# Summary of the method: as §2
# [11] = A CellTox Green Cytotoxicity Assay to monitor cytotoxicity in HEK293 cells - 8 hour (AID 1224884); note: nearly all actives have a fitted effect of over 35% in size
# Summary of the method: as §1
# [12] = qHTS RealTime-Glo MT Cell Viability Assay in HepG2 cells - 16 hour (AID 1224885); note: nearly all actives have a fitted effect of over 50% in size
# Summary of the method: as §3
# [13] = qHTS RealTime-Glo MT Cell Viability Assay in HEK293 cells - 8 hour (AID 1224887); note: top concentration of the series differs between compounds; nearly all actives have a fitted effect of over 50% in size
# Summary of the method: (§4)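 Real-time viability in HEK293: signal arises when living cells convert a prosubstrate for NanoLuc in the medium, so luminescence tracks viable cell number. Compound (23 nL, DMSO) added 5 h post-seeding; kinetic reads at 0–40 h, 37 C.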
# [14] = A CellTox Green Cytotoxicity Assay to monitor cytotoxicity in HEK293 cells - 16 hour (AID 1224888); note: nearly all actives have a fitted effect of over 35% in size
# Summary of the method: as §1
# [15] = qHTS RealTime-Glo MT Cell Viability Assay in HepG2 cells - 0 hour (AID 1224889); note: nearly all actives have a fitted effect of over 50% in size; note: potency is the fitted concentration of half-maximal effect
# Summary of the method: as §3
# [16] = qHTS RealTime-Glo MT Cell Viability Assay in HEK293 cells - 16 hour (AID 1224872)
# Summary of the method: (§5)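 Quantitative high-throughput screen of the Tox21 10K library in HEK293: cells and RealTime-Glo reagents plated together, compound added at 5 h, luminescence monitored through 40 h at 37 C.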
# [17] = qHTS RealTime-Glo MT Cell Viability Assay in HEK293 cells - 40 hour (AID 1224874); settings: RealTime-Glo luminescence; max response: active compounds read low; note: nearly all actives have a fitted effect of over 50% in size; note: potency is the fitted concentration of half-maximal effect
# Summary of the method: as §4
# [18] = qHTS RealTime-Glo MT Cell Viability Assay in HEK293 cells - 0 hour (AID 1224880); note: nearly all actives have a fitted effect of over 45% in size; note: potency is the fitted concentration of half-maximal effect; for activity change, negative = cytotoxicity: top concentration of the series differs between compounds
# Summary of the method: as §4
# [19] = qHTS RealTime-Glo MT Cell Viability Assay in HEK293 cells - 24 hour (AID 1224886)
# Summary of the method: as §5
# [20] = A CellTox Green Cytotoxicity Assay to monitor cytotoxicity in HepG2 cells - 8 hour (AID 1224890); note: nearly all actives have a fitted effect of over 45% in size
# Summary of the method: as §2
smiles,measurement,setting,value
CCC(C)N(C)C(=O)c1cc2ccccc2c(-c2ccccc2Cl)n1 (stereo not given),Potency,[1],inactive
same,Potency,[2],inactive
same,Potency,[3],inactive
same,Potency,[4],inactive
same,Potency,[5],inactive
same,Potency,[6],25.2 µM (active)
same,Potency,[7],28.2 µM (active)
same,Potency,[8],inactive
same,Potency,[9],inactive
same,Potency,[10],25.2 µM (active)
same,Potency,[11],inactive
same,Potency,[12],inactive
same,Potency,[13],inactive
same,Potency,[14],inactive
same,Potency,[15],20 µM (active)
CC(=O)Nc1ccc(/C=N/NC(N)=S)cc1,Potency,[16],inactive
same,Potency,[2],inactive
same,max response,[17],0.836%
same,Potency,[3],inactive
same,Potency,[4],inactive
same,Potency,[5],inactive
same,Potency,[6],inactive
same,Potency,[7],inactive
same,Potency,[18],inactive
same,Potency,[8],inactive
same,Potency,[9],inactive
same,Potency,[10],inactive
same,Potency,[11],inactive
same,Potency,[12],inactive
same,Potency,[19],inactive
same,Potency,[13],inactive
same,Potency,[14],inactive
same,Potency,[15],inactive
same,Potency,[20],inactive
CC1(C)CCC(C)(C)c2cc(NC(=O)c3ccc(C(=O)O)cc3)ccc21,Potency,[1],inactive
same,Potency,[2],inactive
same,Potency,[3],inactive
same,Potency,[4],inactive
same,Potency,[5],inactive
same,Potency,[7],inactive
same,Potency,[8],inactive
same,Potency,[10],inactive
same,Potency,[11],inactive
same,Potency,[12],inactive
same,Potency,[14],inactive
same,Potency,[15],inactive
same,Potency,[20],inactive
CC(CN)CCCN (stereo not given),Potency,[16],inactive
same,Potency,[2],inactive
same,max response,[17],1.48%
same,Potency,[3],inactive
same,Potency,[4],inactive
same,Potency,[5],inactive
same,Potency,[6],inactive
same,Potency,[7],inactive
same,Potency,[18],inactive
same,Potency,[8],inactive
same,Potency,[9],inactive
same,Potency,[10],inactive
same,Potency,[11],inactive
same,Potency,[12],inactive
same,Potency,[19],inactive
same,Potency,[13],inactive
same,Potency,[14],inactive
same,Potency,[15],inactive
same,Potency,[20],inactive
CC(=O)[C@@]1(O)CC[C@H]2[C@@H]3C[C@H](C)C4=CC(=O)CC[C@]4(C)[C@H]3CC[C@@]21C,Potency,[1],inactive
same,Potency,[2],inactive
same,Potency,[17],19 µM (active)
same,Potency,[3],inactive
same,Potency,[6],inactive
same,Potency,[7],inactive
same,Potency,[18],6.74 µM (active)
same,Potency,[8],inactive
same,Potency,[9],inactive
same,Potency,[10],inactive
same,Potency,[11],inactive
same,Potency,[12],inactive
same,Potency,[14],inactive
same,Potency,[15],1.51 µM (active)
same,Potency,[20],inactive
Cn1c(N)nc2nc[nH]c2c1=O,Potency,[1],inactive
same,Potency,[2],inactive
same,Potency,[3],inactive
same,Potency,[4],inactive
same,Potency,[5],inactive
same,Potency,[6],inactive
same,Potency,[7],21.6 µM (active)
same,Potency,[18],inactive
same,Potency,[8],inactive
same,Potency,[9],inactive
same,Potency,[10],inactive
same,Potency,[11],inactive
same,Potency,[12],inactive
same,Potency,[13],inactive
same,Potency,[14],inactive
same,Potency,[15],inactive
Nc1ccc(C(=O)N2CC3CC(CN(Cc4ccccc4)C3)C2)cc1,Potency,[16],inactive
same,Potency,[2],inactive
same,max response,[17],-8.65%
same,Potency,[3],inactive
same,Potency,[4],inactive
same,Potency,[5],inactive
same,Potency,[6],inactive
same,Potency,[7],inactive
same,Potency,[18],inactive
same,Potency,[8],inactive
same,Potency,[9],inactive
same,Potency,[10],inactive
same,Potency,[11],inactive
same,Potency,[12],inactive
same,Potency,[19],inactive
same,Potency,[13],inactive
same,Potency,[14],inactive
same,Potency,[15],inactive
same,Potency,[20],inactive
O=C(C(=O)c1ccc(Br)cc1)c1ccc(Br)cc1,"activity change, negative = cytotoxicity",[16],5.77% [at 15.8 µM]
same,"viability change, negative = cytotoxic",[2],-3.19% [at 15.8 µM]
same,max response,[17],0.201%
same,activity change,[3],"-0.496% [at 15.8 µM, active compounds read high]"
same,cytotoxicity increase,[4],-6.44% [at 15.8 µM]
same,"activity change, negative = cytotoxic",[5],2.16% [at 15.8 µM]
same,cytotoxicity,[6],-10% [at 15.8 µM]
same,cytotoxicity increase,[7],-10.2% [at 15.8 µM]
same,"activity change, negative = cytotoxicity",[18],-3.2% [at 15.8 µM]
same,cytotoxicity increase,[8],-0.258% [at 15.8 µM]
same,cytotoxicity,[9],-5.86% [at 15.8 µM]
same,cytotoxicity increase,[10],-9.52% [at 15.8 µM]
same,cytotoxicity increase,[11],6.57% [at 15.8 µM]
same,"activity change, negative = cytotoxic",[12],-1.79% [at 15.8 µM]
same,"activity change, negative = cytotoxicity",[19],5.88% [at 15.8 µM]
same,"activity change, negative = cytotoxicity",[13],2.33% [at 15.8 µM]
same,activity change,[14],"0.498% [at 15.8 µM, active compounds read high]"
same,"activity change, negative = cytotoxicity",[15],-3.46% [at 15.8 µM]
same,cytotoxicity increase,[20],-4.98% [at 15.8 µM]
O=C(NN1CCCC1)NS(=O)(=O)c1ccc(Cl)cc1,Potency,[16],inactive
same,Potency,[2],inactive
same,max response,[17],15.3%
same,Potency,[3],inactive
same,Potency,[4],inactive
same,Potency,[5],inactive
same,Potency,[6],inactive
same,Potency,[7],inactive
same,Potency,[8],inactive
same,Potency,[9],inactive
same,Potency,[10],inactive
same,Potency,[11],inactive
same,Potency,[12],inactive
same,Potency,[19],inactive
same,Potency,[13],inactive
same,Potency,[14],inactive
same,Potency,[15],inactive
CC(Cc1cccc(C(F)(F)F)c1)NCCOC(=O)c1ccccc1 (stereo not given),Potency,[1],21.3 µM (active)
same,Potency,[2],inactive
same,Potency,[3],inactive
same,Potency,[5],inactive
same,Potency,[8],21.3 µM (active)
same,Potency,[9],inactive
same,Potency,[11],inactive
same,Potency,[12],inactive
same,Potency,[14],inactive
same,Potency,[15],inactive
CN(c1nccc(=O)[nH]1)C1CCN(c2nc3ccccc3n2Cc2ccc(F)cc2)CC1,Potency,[1],inactive
same,Potency,[2],inactive
same,Potency,[4],inactive
same,Potency,[5],inactive
same,Potency,[6],inactive
same,Potency,[7],inactive
same,Potency,[18],inactive
same,Potency,[8],inactive
same,Potency,[9],inactive
same,Potency,[10],inactive
same,Potency,[12],inactive
same,Potency,[14],inactive
same,Potency,[15],inactive
same,Potency,[20],inactive
CCCCCCCCCCCCCCC1CO1 (stereo not given),Potency,[16],inactive
same,Potency,[2],inactive
same,max response,[17],0.82%
same,Potency,[3],inactive
same,Potency,[4],inactive
same,Potency,[5],inactive
same,Potency,[6],inactive
same,Potency,[7],inactive
same,Potency,[18],inactive
same,Potency,[8],inactive
same,Potency,[9],inactive
same,Potency,[10],inactive
same,Potency,[11],inactive
same,Potency,[12],inactive
same,Potency,[19],inactive
same,Potency,[13],inactive
same,Potency,[14],inactive
same,Potency,[15],inactive
same,Potency,[20],inactive
O=C(Nc1ccccc1)OCC(CN1CCCCC1)OC(=O)Nc1ccccc1 (stereo not given),Potency,[1],inactive
same,Potency,[2],inactive
same,Potency,[3],inactive
same,Potency,[4],inactive
same,Potency,[5],inactive
same,Potency,[8],inactive
same,Potency,[11],inactive
same,Potency,[14],inactive
same,Potency,[15],inactive
same,Potency,[20],inactive
CC(C)=CCCC(C)CC=O (stereo not given),Potency,[16],inactive
same,Potency,[2],inactive
same,max response,[17],-1.27%
same,Potency,[3],inactive
same,Potency,[4],inactive
same,Potency,[5],inactive
same,Potency,[7],inactive
same,Potency,[18],inactive
same,Potency,[8],inactive
same,Potency,[9],inactive
same,Potency,[10],inactive
same,Potency,[12],inactive
same,Potency,[19],inactive
same,Potency,[13],inactive
same,Potency,[14],inactive
same,Potency,[15],inactive
O=C1c2cccc(O)c2C(=O)c2c(O)cc(CO)cc21,Potency,[1],inactive
same,Potency,[2],inactive
same,max response,[17],29.8%
same,Potency,[3],inactive
same,Potency,[5],inactive
same,Potency,[7],inactive
same,Potency,[18],inactive
same,Potency,[9],inactive
same,Potency,[10],inactive
same,Potency,[11],inactive
same,Potency,[12],inactive
same,Potency,[14],inactive
same,Potency,[15],inactive
same,Potency,[20],inactive

# — PubChem BioAssay (Tox21)
